tim23-1 inh: tim23-1 yeast growth inhibition; S. cerevisiae tim23-1 growth, BacTiter-Glo luminescence, 24 h; inhibition, % at 20 µM; 330,000 compounds, 1.3% hits;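 active = growth inhibition of the mutant yeast at or above 50%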;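 note: temperature-sensitive mutant grown at 25 °C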
NLRP3 yeast inh: NALP3 inhibition in yeast; Yeast reconstituted NLRP3/ASC/caspase-1, beta-gal luminescence, 24 h; 330,000 compounds, 0.39% hits; inhibition, % at 10 µM;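 active = inhibition of 50% or more; inactive = inhibition below 50%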
tim10-1 inh: growth inhibitors of tim10-1 mutant yeast | inhibition, % at 20 µM | S. cerevisiae tim10-1 ts strain growth, BacTiter-Glo, 24 h | 330,000 compounds, 2.2% hits | AID 463190;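 active = inhibition of at least 40%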;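 note: mutant grown at 25 °C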
V-ATPase pHluor: alters yeast V-ATPase proton transport. response, % at 10 µM. AID 504577. S. cerevisiae, pHLuorin cytosolic pH fluorescence. 350,000 compounds, 0.37% hits; in the data active = response mostly above about 7.3%, no sharp cut-off; inactive = mostly below about 5.4%; note: actives read high
NALP1 yeast inh: NALP1 inhibition; S. cerevisiae NALP1/ASC/caspase-1 growth, X-gal OD620, 72 h; inhibition, % at 10 µM; 280,000 compounds, 0.61% hits; AID 2071; in the data active = inhibition mostly above about 24%, no sharp cut-off; inactive = mostly below about 32%
TIM10 inh: growth inhibitors of TIM10 yeast strain. S. cerevisiae TIM10 strain growth, BacTiter-Glo luminescence, 24 h. inhibition, % at 10 µM. 330,000 compounds, 1.4% hits. AID 463195;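 active = inhibition of 40% or more at the single tested concentration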;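 note: wild-type TIM10 isogenic control strain grown at permissive 25 °C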
tim10-1 confirm: confirmation of tim10-1 mutant yeast growth inhibitors; shares compounds with tim10-1 inh; inhibition, % at 20 µM; S. cerevisiae tim10-1 ts strain growth, BacTiter-Glo, 24 h; 7,400 compounds, 56% hits;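 active = inhibition of yeast growth at or above a set limit in either of two repeat tests at 20 µM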;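 note: tim10-1 mutant grown at permissive 25 °C to find synthetic lethal compounds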
Hits are given with their value; i = inactive; nt = no result shown. Most compounds without a hit are left out; they make up all but 4.2% or so of the library.

SMILES	tim23-1 inh	NLRP3 yeast inh	tim10-1 inh	V-ATPase pHluor	NALP1 yeast inh	TIM10 inh	tim10-1 confirm
CC(C)Nc1cc(C(C)(C)C)nc2c(-c3ccccc3)cnn12	i	i	i	i	i	i	nt
CCCCNC(=S)Nc1ccc([N+](=O)[O-])cc1	i	i	50	i	i	i	i
Cc1oc(-c2ccc(Cl)cc2)nc1CN1CCCC(C(=O)NC2CC2)C1 (centres undefined)	i	i	i	i	i	i	nt
CCOC(=O)C1CCN(C/C=C/c2ccccc2[N+](=O)[O-])CC1	i	i	i	i	i	i	nt
O=C(Cn1ncc(Cl)c(Cl)c1=O)Nc1ccc2c(c1)OCO2	i	i	i	i	nt	i	nt
Cc1cccc(NC(=O)C(=O)NNC(=O)c2ccc(C(C)(C)C)cc2)c1	i	i	i	i	i	i	nt
Cc1c(NC(=O)c2cccs2)cccc1[N+](=O)[O-]	i	i	i	i	i	i	nt
COc1ccccc1Nc1cc(C)nc(Nc2ccccc2OC)n1	i	i	40	i	nt	i	i
O=C(COc1ccccc1)NCC(c1ccco1)N1CCN(c2ccc(F)cc2)CC1 (centres undefined)	i	i	41	i	nt	i	i
C/C(=N\NC(=O)c1cc(-c2cccs2)nc2ccccc12)c1ccccn1	i	i	67	i	i	i	48
Oc1ccccc1-c1cc(-c2ccco2)[nH]n1	i	i	i	i	i	i	nt
Cc1cc(NCC2CCCO2)n2c(nc3ccccc32)c1C#N (centres undefined)	i	i	i	i	nt	i	nt
COCCCNC(=O)/C(C#N)=C/c1ccc(F)cc1	i	i	42	i	i	i	i
O=C(NC(=S)NCCC1=CCCCC1)c1cncc(Br)c1	i	i	42.1	i	i	i	i
Cc1ccc2nc(NC(=O)C3CCN(S(=O)(=O)c4cccc5nsnc45)CC3)sc2c1	i	i	i	i	i	i	nt
COCCn1c(SCC(=O)Nc2ccccc2OC)nc2ccccc2c1=O	i	i	i	i	i	i	nt
COc1ccc(N/N=C(/C#N)S(=O)(=O)c2nsc(C)c2C#N)cc1	i	i	i	i	i	i	nt
COc1cc(Br)cc(/C=C/c2ccc3cccc(O)c3n2)c1O	i	i	49	i	i	i	38
FC(F)(F)c1cccc(NC(=S)NCc2ccc(Cl)cc2)c1	i	i	43	i	i	i	i
CCOc1cc(/C=C2\C(=O)ON=C2c2ccccc2)cc(Br)c1O	i	i	45.2	i	i	i	30.1
CN(C(=O)c1ccc(Br)o1)C1CCCCC1	i	i	i	i	i	i	nt
CCN(CC)CCNC(=O)c1cc(Nc2ccc(OC)c(OC)c2)nc2ccccc12	i	i	i	i	i	i	nt
O=C(Nc1ccccc1N1CCCCC1)c1ccc(-c2cccc(Cl)c2)o1	i	i	i	i	i	i	nt
COc1ccc(-c2sc3cc4c(cc3c2C#CC2(N)CCCCC2)OCO4)cc1	i	i	48	i	nt	i	44
O=C(CSc1nnc2ccc(-c3ccccn3)nn12)Nc1ccc(F)cc1F	i	i	i	i	nt	i	nt
SMILES	tim23-1 inh	NLRP3 yeast inh	tim10-1 inh	V-ATPase pHluor	NALP1 yeast inh	TIM10 inh	tim10-1 confirm
Cc1ccc2occ(/C=C/C(=O)c3ccccc3O)c(=O)c2c1	i	i	48	i	i	i	33
O=C(CCl)Nc1c(C(=O)Nc2ccc3c(c2)OCCO3)oc2ccccc12	i	i	42	i	i	i	i
CCOC(=O)c1ccc2c(c1)nc(-c1ccccn1)n2CC	i	i	i	i	i	i	nt
CCc1nc(N2CCN(C(C)=O)CC2)c2c3c(sc2n1)CC(C(C)(C)C)CC3 (centres undefined)	i	i	i	i	i	i	nt
Cc1cc(OC(=O)c2cc(F)c(F)cc2Cl)nc(C)n1	i	i	i	i	i	i	nt
Cc1ccccc1/C=N/n1c(C2CCCCC2)n[nH]c1=S	i	i	i	i	i	i	nt
c1ccc(-c2nc3nc4ccccc4nc3n2Cc2ccco2)cc1	i	i	41	i	i	i	i
COc1ccc(C2NC(=S)NC3=C2CCc2cc(OC)ccc23)cc1 (centres undefined)	i	i	54	i	i	i	40
O=C(CN(C(=O)c1csnn1)c1ccccc1C(F)(F)F)NC1CCCCC1	i	i	i	i	i	i	nt

Bioassay records: PubChem, several laboratories
